Shown is part of a subset that was picked to be rich in hits.
TDP-43 tox inh: TDP-43 toxicity inhibition in yeast; AID 1347073; yeast TDP-43 toxicity rescue, BacTiter-Glo growth, 24 h; Potency, µM (highest dose often 46.1 µM), usual class: activators; actives 0.45% (n = 45,000); active means well fitted activation curve with a large enough effect; further: 0% is about no effect; nearly all actives have a fitted effect of over 55% in size
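TDP-43-expressing yeast, pregrown in raffinose, seeded at OD600 0.02 in galactose medium with compound for 24 hr at 30 deg C. Growth read by BacTiter-Glo luminescence, so rescue of toxicity appears as activation.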
An asterisk follows results filed as active. Potency means the concentration at half of the fitted maximal effect.

What do the screens show for `CCCCCSc1nnc2c(n1)OC(CC)Nc1ccc(Br)cc1-2` (stereo not drawn)?
TDP-43 tox inh: inactive

Results for Cc1ccc(NC(=O)C2CCCN2S(=O)(=O)c2ccc3c(c2)n(C)c(=O)c(=O)n3C)cc1 (stereo not drawn) ?
TDP-43 tox inh: inactive

How did CC(C)Cc1csc(NC(=O)c2ccc(F)cc2)c1C(=O)O do in these assays?
TDP-43 tox inh: inactive

Results for CC(O)(c1cccc(F)c1)c1nc(-c2ccncc2)cs1 (stereo not drawn) ?
TDP-43 tox inh: inactive

Results for OC(c1ccc(F)cc1)c1nc(-c2cncnc2)cs1 (stereo not drawn) ?
TDP-43 tox inh: inactive

How did Cc1nc([N+](=O)[O-])c(C(=O)OCc2cccc(Br)c2)n1C do in these assays?
TDP-43 tox inh: 13µM*

Results for O=C(N/N=C/c1ccc(OC(F)F)cc1)C1=COCCO1 ?
TDP-43 tox inh: inactive

How did CCOC(=O)c1c(CC(C)C)csc1NC=O do in these assays?
TDP-43 tox inh: 16µM*

Results for CCOC(=O)CCn1c(=O)c2cccn2c2cccnc21 ?
TDP-43 tox inh: inactive

What do the screens show for `COc1ccc(CNC(=O)c2cc3sccc3n2C)cc1`?
TDP-43 tox inh: 13µM*

What do the screens show for `COc1cc(OC)c(NC(=O)N2CCc3cc(S(=O)(=O)N4CCC(C)CC4)ccc32)cc1Cl`?
TDP-43 tox inh: inactive

How did NC(=O)c1ccc2c(c1)OCCO2 do in these assays?
TDP-43 tox inh: inactive

Results for O=C(NCc1ccco1)c1ccc2sc([C@@H]3O[C@H](CO)[C@@H](O)[C@H]3O)nc2c1 ?
TDP-43 tox inh: inactive

How did Cc1ccc(CN2C(=O)C(F)(F)Oc3ccc(C)cc32)cc1 do in these assays?
TDP-43 tox inh: inactive

How did CCN(C(=O)c1ccc2c(=O)n3c(nc2c1)CCCCC3)c1cc(C)ccc1C do in these assays?
TDP-43 tox inh: inactive

What do the screens show for `CCC(Oc1ccccc1)C(=O)Nc1ccc(O)c(-c2nc3cc(C)ccc3o2)c1` (stereo not drawn)?
TDP-43 tox inh: inactive

How did COCCNC(=S)N/N=C(\C)c1cc2ccccc2o1 do in these assays?
TDP-43 tox inh: 13µM*

How did O=C(CN1CCN(Cc2ccccc2)CC1)NCc1ccccc1Cl do in these assays?
TDP-43 tox inh: inactive

How did O=C(NCC1CCCCC1)c1cccc([N+](=O)[O-])c1 do in these assays?
TDP-43 tox inh: inactive

How did COc1ccc(-c2nn3c(-c4ccc(C)cc4)nnc3c3ccccc23)cc1 do in these assays?
TDP-43 tox inh: inactive

Results for CC(C)CNC(=O)c1cccc2c(-c3cccnc3)coc12 ?
TDP-43 tox inh: inactive

Results for CCOc1ccc(NC(=O)Cn2c(=O)n(CC(=O)NCCc3ccccc3)c(=O)c3sccc32)cc1 ?
TDP-43 tox inh: inactive

Results for COC(=O)COc1cccc(NC(=O)c2cccc(C)c2)c1 ?
TDP-43 tox inh: inactive

What do the screens show for `COc1ccc(C(=O)NNC(=O)c2ccccc2[N+](=O)[O-])cc1`?
TDP-43 tox inh: inactive

What do the screens show for `O=[N+]([O-])c1ccccc1CNc1ccc(F)c(Cl)c1`?
TDP-43 tox inh: 16µM*

Results for C=CCN=c1scc(-c2ccc(F)cc2)n1/N=C/c1ccccn1 ?
TDP-43 tox inh: 11µM*

Results for COC(=O)CSc1nc(C)cc(C)c1C#N ?
TDP-43 tox inh: inactive

Results for O=C(Nc1ccccc1Oc1ccccc1)[C@@H]1O[C@H](CO)[C@H](O)[C@H](O)[C@H]1O ?
TDP-43 tox inh: inactive

What do the screens show for `COc1ccc2nc(NC(=O)Nc3ccccc3OC)sc2c1`?
TDP-43 tox inh: inactive

How did O=C(Nc1ccc(Cl)cn1)c1ccc(COc2ccccc2Br)o1 do in these assays?
TDP-43 tox inh: 11µM*

Results for Cc1ccc2nc(-c3cccc(NC(=O)CSc4ccc(Cl)cc4)c3)oc2c1 ?
TDP-43 tox inh: inactive

What do the screens show for `O=C(c1ccc2c(c1)N(Cc1ccccc1)C(=O)c1ccccc1S2(=O)=O)N1CCN(c2ccccc2)CC1`?
TDP-43 tox inh: inactive

What do the screens show for `CCCCN1CCc2nc(N3CCN(c4ncccn4)CC3)ncc2C1`?
TDP-43 tox inh: inactive

Results for COc1ccc2nc(N3CCCCC3)c(/C=C3\SC(=S)NC3=O)cc2c1 ?
TDP-43 tox inh: inactive

How did COc1ccc(NC(=O)c2cccc3c(-c4cccnc4)coc23)cc1 do in these assays?
TDP-43 tox inh: 10µM*

What do the screens show for `Cc1ccc(C(=O)/C=C/NCc2ccc(F)cc2)cc1`?
TDP-43 tox inh: inactive

Results for CC(C)c1ccc(NC(=O)C2CCCN(S(=O)(=O)c3ccc4[nH]c(=O)ccc4c3)C2)cc1 (stereo not drawn) ?
TDP-43 tox inh: inactive

What do the screens show for `COc1ccc(CNC(=O)c2ccc(-c3ccc(F)c(F)c3)c3ccoc23)cc1OC`?
TDP-43 tox inh: inactive

How did COc1cc(/C=C2\C(=O)ON=C2c2ccccc2)cc(OC)c1OC do in these assays?
TDP-43 tox inh: 11µM*

What do the screens show for `O=C(NC(=S)Nc1ccc2c(c1)OCCO2)c1cccc(Br)c1`?
TDP-43 tox inh: 13µM*

How did CCCCNS(=O)(=O)c1ccc(C)c(-c2nnc3c4ccccc4c(C)nn23)c1 do in these assays?
TDP-43 tox inh: inactive

How did COc1ccc(Cl)cc1S(=O)(=O)N1CCCC(C(=O)N2CCOCC2)C1 (stereo not drawn) do in these assays?
TDP-43 tox inh: inactive

What do the screens show for `COc1ccc(C(=O)N(Cc2ccc(N(C)C)cc2)Cc2ccco2)cc1Cl`?
TDP-43 tox inh: inactive

Results for COc1ccc(CNC(=O)CSc2cc(=O)n(C)c3ccccc23)cc1 ?
TDP-43 tox inh: inactive

Results for Cc1cccc(Nc2nc(-c3ccccc3)c3cc(C)ccc3n2)c1 ?
TDP-43 tox inh: inactive

Results for CCOC(=O)C1CCN(C(=O)CNC(=O)c2nn(-c3ccc(OC)c(OC)c3)c(=O)c3ccccc23)CC1 ?
TDP-43 tox inh: inactive

How did COc1cc(/C=N/NC(=O)CN2CCCCC2)ccc1OCc1ccccc1 do in these assays?
TDP-43 tox inh: inactive

What do the screens show for `Cc1nc(NC(=O)c2ccco2)sc1C(=O)O`?
TDP-43 tox inh: inactive

Results for CC(C)Oc1ccc(CNC(=O)c2ccc3c(c2)N(Cc2ccc(F)cc2)CCS3)cc1 ?
TDP-43 tox inh: inactive

What do the screens show for `Cc1nn(-c2ccccc2)c2sc(C(=O)Nc3ccc(Cl)cc3Cl)cc12`?
TDP-43 tox inh: inactive

Results for NC1=NC(c2cccc(Cl)c2)n2c(nc3ccccc32)N1 (stereo not drawn) ?
TDP-43 tox inh: inactive

What do the screens show for `COC(=O)c1c(C)nn(-c2ccc(F)cc2)c1-n1cccc1`?
TDP-43 tox inh: inactive

Results for CC(C)CNC(=O)c1c(F)c(F)c(F)c(F)c1F ?
TDP-43 tox inh: inactive

What do the screens show for `CCCc1ccc(C(O)c2ncc(-c3ccc(OC)cc3)[nH]2)cc1` (stereo not drawn)?
TDP-43 tox inh: inactive

Results for Cc1cccc(Nc2nnc(SCC(=O)Nc3ccccc3[N+](=O)[O-])s2)c1C ?
TDP-43 tox inh: 18µM*

Results for O=C(O)Cc1coc2ccc3ccccc3c12 ?
TDP-43 tox inh: 13µM*

What do the screens show for `Cc1ccc(NC(=S)c2nc3ccccc3[nH]2)c(C)c1`?
TDP-43 tox inh: 10µM*

How did Cc1ccc(NC(=O)Nc2nnc(N(CC(C)C)CC(C)C)s2)cc1Cl do in these assays?
TDP-43 tox inh: inactive

What do the screens show for `CCOC(=O)Cn1c(=O)c2c(nc3n2CCN3c2ccc(CC)cc2)n(C)c1=O`?
TDP-43 tox inh: inactive

What do the screens show for `CCCSc1ncc(Cl)c(C(=O)Nc2sc3c(c2C(=O)OC)CCCC3)n1`?
TDP-43 tox inh: inactive

Assay outcomes as filed in PubChem BioAssay.
